Screening results from PubChem BioAssay.
Sampled rows, rich in hits. Any-hit rate of the full collection: about 7%.
ADAM17 inh: inhibitors of human ADAM17. hit rate 0.83% among 370,000. recombinant ADAM17, EDANS/DABCYL FRET peptide cleavage. inhibition, % at 6.95 µM;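 active = inhibition above the mean of compounds lying between control limits plus 3 SD, set per campaign, cut at about 8.5% in these data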;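 note: 0% = DMSO-only wells as the low control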
ADAM10 inh: inhibits human ADAM10 | O14672 | recombinant ADAM10, EDANS/DABCYL FRET peptide cleavage, 3 h | inhibition, % at 7 µM | hit rate 0.62% among 370,000;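 active = inhibition above a per-campaign cutoff equal to the mean of compounds falling between control-based bounds plus 3 SD, cut at about 20% in these data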;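 note: 0% = DMSO wells while the 100% control is not disclosed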
proKLK7 act: activates the human kallikrein-7 zymogen | P49862 | purified proKLK7, EDANS-DABCYL substrate fluorescence; 100% is mature enzyme control, 0% vehicle | activation, % at 7 µM | hit rate 0.9% among 370,000 | AID 652039;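 active = activation above the mean of all tested compounds plus 3 SD, computed per campaign excluding outliers beyond control limits, cut at about 13% in these data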
Target sequence (P49862 whole entry, looked up): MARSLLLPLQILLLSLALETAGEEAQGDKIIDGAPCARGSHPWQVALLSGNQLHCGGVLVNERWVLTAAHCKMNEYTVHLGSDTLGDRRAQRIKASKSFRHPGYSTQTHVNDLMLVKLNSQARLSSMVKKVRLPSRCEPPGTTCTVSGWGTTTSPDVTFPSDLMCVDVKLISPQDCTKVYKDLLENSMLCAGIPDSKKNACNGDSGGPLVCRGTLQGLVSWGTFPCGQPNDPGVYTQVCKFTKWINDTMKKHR
NR3A LBD binder: NR3A (human) ligand-binding domain modulation | NR3A LBD differential scanning fluorimetry, Tm shift; 0% = protein alone, 100% = glycine-bound protein | Tm shift relative to glycine control, % at 25 µM | hit rate 2.5% among 340,000;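 active = melting temperature shift of at least 10% of the positive control shift, at one fixed dose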
rCAG binder: molecules binding r(CAG) RNA repeats; AID 651821; r(CAG) RNA repeat, TO-PRO-1 dye displacement fluorescence; hit rate 1.3% among 370,000; inhibition, % at 3 µM;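 active = inhibition above the plate cutoff, the mean of all test compounds on that plate plus 3 SD, cut at about 35% in these data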;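 note: 0% = DMSO alone and 100% = 100 µM mitoxantrone as full dye displacement; higher means more dye released from RNA so lower well fluorescence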
AHR activator: activators of human aryl hydrocarbon receptor; AID 2796; P35869; hit rate 2.5% among 320,000; activation, % at 5 µM; AHR-responsive luciferase reporter cells, luminescence; in the data active = activation above about 47%;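 note: 0% = vehicle wells and 100% = reference agonist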
The depositor's hits bear a star; nt = not tested or not shown.

SMILES	ADAM17 inh	ADAM10 inh	proKLK7 act	NR3A LBD binder	rCAG binder	AHR activator
CCCCC(CC)Cn1c(O)c(/C=C2\C=NN=C2c2ccccc2)sc1=S (stereo not drawn)	-2	-6	-1	21*	9	7
COC(=O)c1cc2sc(Cl)cc2n1CC(=O)Nc1cccc(SC)c1	3	5	0	15*	10	8
Cc1cc(NC(=O)Cc2cn(C)c3ccccc23)ccc1Oc1cccnc1	-1	-6	1	nt	5	nt
COc1ccc2[nH]c3c(c2c1)CCN1C(=O)C(CC(=O)NC(C)(C)C)C[C@H](C(=O)N(C(C)C)C(C)C)[C@@]31C (stereo partly drawn)	0	-8	0	2	-2	nt
O=S1(=O)CC2c3ccccc3CCN2CN1Cc1ccc(F)cc1 (stereo not drawn)	2	4	0	nt	0	nt
O=S1(=O)c2c(cccc2N2CC[C@H](O)C2)O[C@H]2CCN1C2	-5	-9	0	nt	2	nt
CC(=O)c1ccc(NC(=O)Nc2ccc(Cl)cc2)cc1	6	13	-1	31*	12	0
O=C(CN1CCN(C(=O)c2ccco2)CC1)Nc1cc(C(F)(F)F)ccc1Cl	nt	nt	nt	14*	nt	-4
COc1cc(/C=C2\SC(=O)N(c3ccc(Cl)cc3)C2=O)cc([N+](=O)[O-])c1O	-2	-2	1	14*	34	nt
COc1ccc(CN(C)C(c2ccccc2)c2nnnn2-c2ccccc2C)c(OC)c1C (stereo not drawn)	3	3	0	15*	-4	8
COc1ccc2cc3cc(C(=O)Nc4ccc5c(c4)OCO5)oc3nc2c1	-15	-44	0	26*	4	-3
COc1cc(-c2cc(C(=O)Nc3ccc(S(=O)(=O)Nc4ncccn4)cc3)c3ccccc3n2)cc(OC)c1OC	-3	0	1	0	5	2
N#C/C(=C\c1ccc(-c2ccc(Br)cc2)o1)C(=O)NCCc1c[nH]c2ccccc12	3	5	0	27*	19	18
Cc1cccc(-c2cccc3c4c([nH]c23)[C@@H]2C[C@H](N(C)C(=O)NC3CCCCC3)[C@H]([C@H](C)O)CN2CC4)c1	-16	-51	0	nt	7	nt
CCOc1cccc(C(=O)Nc2cccc(C(C)=O)c2)c1	0	-3	0	-43	-3	30
COc1ccc(N2CCN(c3nccs3)CC2)cc1	-1	-4	0	-2	-1	-8
CC(=O)NNC(=O)c1cc2c3ccccc3n(C)c2s1	-72	-286	-1	-1	5	75*
COc1ccc(-c2csc(NC(=S)NC(=O)c3ccccc3)n2)cc1Br	-9	6	-1	40*	4	-1
COCCNC(=S)Nc1cccc2cnccc12	-3	2	0	-1	0	1
C(=N\Nc1nc(-c2ccccc2)cs1)/c1ccco1	0	10	0	-6	20	110*
O=C(Cc1ccccc1Cl)NCCN1C(=O)C2C3C=CC(C3)C2C1=O (stereo not drawn)	-5	-10	0	nt	4	nt
Cc1ccc(-n2c(SCC(=O)NCc3ccco3)nc3c(sc4ccccc43)c2=O)cc1	1	-3	0	10*	10	3
CN(C)C(=O)CCc1ccc2c3c([nH]c2c1)[C@]1(C)[C@@H](C(=O)N2CCOCC2)C[C@H](CC(=O)NCc2ccco2)C(=O)N1CC3	-3	-9	1	1	2	nt
Cc1onc(-c2c(F)cccc2Cl)c1C(=O)Nc1nc2ccccc2[nH]1	4	4	0	-5	-2	48*
CCc1nnc(NC(=O)c2sc3nc4c(cc3c2N)CCCCCC4)s1	-50	-149	-19	-6	29	50*
CN1CCN(C(c2ccc(F)cc2)c2ccc3cccnc3c2O)CC1 (stereo not drawn)	nt	nt	nt	5	nt	nt
COc1ccc(/C=C/C(=O)c2ccc(NC(=O)c3cccs3)cc2)cc1OC	-15	-47	-187	16*	16	11
CCNC(=O)COC(=O)COc1ccc(Cl)cc1C	-1	-9	-1	-1	0	4
